These results are taken from PubChem BioAssay (NCATS).

Experiment [1] in a line: Primary qHTS for inhibitors of nuclear receptor binding SET domain protein 2 (NSD2) in an RCH-ACV wild type WT cells (2C) (AID 1645877). For activity change, negative = cell killing: % is set by controls: 0 for no effect and ±100 for the full control effect. Note: nearly all actives have a fitted effect of over 70% in size. Note: potency is the fitted concentration of half-maximal effect.
In experiment [2] the target is Glutathione peroxidase 1 (Homo sapiens) (UniProt P07203). Put plainly: Primary qHTS Assay for Inhibitors of Recombinant Selenoprotein Glutathione Peroxidase 1 (GPX1) (AID 1845191). For activity, negative = inhibition: % is set by controls: 0 for no effect and ±100 for the full control effect. Note: nearly all actives have a fitted effect of over 65% in size. In a few lines:
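GR-coupled readout: NADPH consumption tracked by fluorescence, ex 340/em 450 nm, at t=0 and after 15 min at RT. Final mix 10 nM GPX1, 1 mM GSH, 0.5 mM CHP, 0.5 mM NADPH, 100 nM GR, 0.01% BSA, following 30 min enzyme–compound preincubation.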
For orientation: qHTS replaces the single test concentration by a dilution series.

Experiment [3] addresses Phospholipid hydroperoxide glutathione peroxidase GPX4 (Homo sapiens) (UniProt P36969). As to the kind of experiment: Primary qHTS Assay for Inhibitors of Recombinant Selenoprotein Glutathione Peroxidase 4 (GPX4) (AID 1845192). For activity change, negative = inhibition: series mostly up to about 50 µM; % is set by controls: 0 for no effect and ±100 for the full control effect. Note: nearly all actives have a fitted effect of over 65% in size. Put shortly: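 Steps: GPX4 plus compound, 30 min RT; add GR/GSH/NADPH master mix; start with cumene hydroperoxide; read 340/450 nm fluorescence at 0 and 15 min. Finals were 200 nM GPX4, 1 mM GSH, 0.5 mM CHP, 0.5 mM NADPH, 100 nM GR.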

In experiment [4] the target is Luciferin 4-monooxygenase (Photinus pyralis) (UniProt P08659). Put plainly: Primary firefly luciferase (FLuc) qHTS assay for identification of artifact compounds. (AID 1845220).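 For activity change, negative = inhibition: series mostly up to about 54 µM; plate controls were DMSO vehicle for no effect and no enzyme for full effect.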 Note: nearly all actives have a fitted effect of over 60% in size. In a few lines: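 Titrated compounds were incubated 15 min at RT, protected from light, with luciferin and ATP at 10 uM; reaction started with 10 nM FLuc, luminescence imaged at 5 min, and concentration-response fitted by Hill equation.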

The nature of experiment [5]: Primary fluorescence-based thiol-reactive (MSTI) qHTS assay for identification of artifact compounds. (AID 1845221).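 Note: series mostly up to about 54 µM; thiol-reactive compounds lower the probe fluorescence signal; nearly all actives have a fitted effect of over 65% in size.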 Put shortly: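 MSTI probe at 4 uM final in 2% DMSO/PBS pH 7.4; compounds, 1 h at room temperature in dark. Fluorescence Ex/Em 525/598 nm, normalised to Acetyl-MSTI and MSTI, fitted to 4-parameter Hill.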
The subject of experiment [6] is Nanoluciferase (engineered Oplophorus gracilirostris luciferase). As to the kind of experiment: Primary Nanoluciferase (NLuc) qHTS assay for identification of artifact compounds. (AID 1845222).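 Note: NLuc secreted into diluted conditioned medium of S16 cells; series mostly up to about 54 µM; 0% = DMSO and -100% = no enzyme.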 In a few lines:
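qHTS format, against NLuc in S16 cell-conditioned medium. Nano-Glo substrate 1:100 was added after 15 min at room temperature. Luminescence was taken after a further 5 min.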

Experiment [7] in a line: Primary redox qHTS assay for identification of artifact compounds. (AID 1845223).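 Note: 0% = DMSO and 100% = reference compound.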 Put shortly:
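Redox-cycling detection via DTT (250 uM final) oxidation coupled to Amplex Red (25 uM)/HRP (250 mU/mL) in HBSS. 15 min preincubation plus 30 min after DTT, room temperature. Ex/Em 525/598 nm; 4-parameter Hill fit against DMSO and 10 uM DA3003.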

A number with no mark means an inactive call. Records with an inconclusive call do not appear. Calls of active or inactive are those of the source. Calls come from the whole dose curve; as a rule, active = well fitted curve in the direction sought with a large enough effect; inconclusive = small, poorly fitted or top-dose-only effect, or another doubt; inactive = no such curve, though single readings can be large; an effect the other way counts as inactive or inconclusive.

Chain of Glutathione peroxidase 1 (Homo sapiens) (P07203 whole entry, looked up): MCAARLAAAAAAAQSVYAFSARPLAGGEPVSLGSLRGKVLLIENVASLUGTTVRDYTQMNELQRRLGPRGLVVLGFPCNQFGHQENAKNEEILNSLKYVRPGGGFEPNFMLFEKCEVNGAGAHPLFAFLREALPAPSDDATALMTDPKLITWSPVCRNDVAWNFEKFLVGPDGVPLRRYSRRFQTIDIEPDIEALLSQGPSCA
Chain of Phospholipid hydroperoxide glutathione peroxidase GPX4 (Homo sapiens) (P36969 whole entry, looked up): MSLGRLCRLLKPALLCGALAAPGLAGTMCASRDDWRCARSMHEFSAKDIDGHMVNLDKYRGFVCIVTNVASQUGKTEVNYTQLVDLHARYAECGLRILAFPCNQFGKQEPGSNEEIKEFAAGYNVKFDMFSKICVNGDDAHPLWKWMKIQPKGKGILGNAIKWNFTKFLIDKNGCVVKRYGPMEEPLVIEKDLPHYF

As to `CCc1cccc(CC)c1NC(=O)c1nn(C)c2c1CCc1cnc(Nc3ccc(C(=O)NC4CCN(C)CC4)cc3OC(F)(F)F)nc1-2`, the Potency in experiment [1] is 1780 nM (active). For the same compound, the Potency result in experiment [2], in experiment [3], in experiment [4], in experiment [5], in experiment [6] and in experiment [7] was “inactive” throughout.

With `C[C@H](O)[C@H](O)/C=C/c1cccc(O)c1CO`, the Potency entry in experiment [1], in experiment [2], in experiment [3], in experiment [4], in experiment [5] and in experiment [6] was “inactive” throughout. For the same compound, the Potency entry in experiment [7] is “inactive”.

With `COCCOc1ccc(N2CCN(CCn3ncc4c3nc(N)n3nc(-c5ccco5)nc43)CC2)cc1`, the Potency entry in experiment [1], in experiment [2], in experiment [3], in experiment [4], in experiment [5] and in experiment [6] was “inactive” in each case. For the same compound, the Potency entry in experiment [7] was “inactive”.

Take `CO[C@H]1C[C@@H]2CC[C@@H](C)[C@@](O)(O2)C(=O)C(=O)N2CCCC[C@H]2C(=O)O[C@H]([C@H](C)C[C@@H]2CC[C@@H](OP(C)(C)=O)[C@H](OC)C2)CC(=O)[C@H](C)/C=C(\C)[C@@H](O)[C@@H](OC)C(=O)[C@H](C)C[C@H](C)/C=C/C=C/C=C/1C`: the Potency in experiment [1] was 46.8 nM (active). Also, the Potency result in experiment [2], in experiment [3], in experiment [4], in experiment [5], in experiment [6] and in experiment [7] was “inactive” in each case.

As for `CC12CCC3c4ccc(OC5OC(C(=O)O)C(O)C(O)C5O)cc4CCC3C1CCC2O` (stereo not given), the Potency entry in experiment [1], in experiment [2], in experiment [3], in experiment [4], in experiment [5] and in experiment [6] was “inactive” each time. Further, in experiment [7], the Potency entry is “inactive”.

Turning to `O=C(O)CCCCCC[C@H]1C(=O)NC(=O)N1CC[C@@H](O)C1CCCCC1`, the Potency result in experiment [1], in experiment [2], in experiment [3], in experiment [4], in experiment [5] and in experiment [6] was “inactive” each time. Besides, in experiment [7], the Potency result is “inactive”.

Take `CCC(Nc1ncnc2nc[nH]c12)c1nc2cccc(F)c2c(=O)n1-c1ccccc1` (stereo not given): in experiment [1], the Potency is 461 nM (active). The Potency result in experiment [2], in experiment [3], in experiment [4], in experiment [5], in experiment [6] and in experiment [7] was “inactive” each time.

Turning to `COC(=O)c1ccc(OC(CO)C(O)c2ccc(O)c(OC)c2)c(OC)c1` (stereo not given), the Potency result in experiment [1], in experiment [2], in experiment [3], in experiment [4], in experiment [5] and in experiment [6] was “inactive” in each case. In addition, the Potency result in experiment [7] was “inactive”.

As to `CC12CCC(=O)C=C1C(O)CC1C2C(O)CC2(C)C1CC[C@]2(O)C(=O)CO` (stereo not given in full), the activity change, negative = cell killing in experiment [1] is -15% [at 9.23 µM]. Moreover, the Potency result in experiment [2] and in experiment [3] was “inactive” in each case. For the same compound, the activity change, negative = inhibition in experiment [4] was 2.02% [at 11.6 µM]. In experiment [5], the activity change, negative = thiol reactive is -1.91% [at 11.5 µM]. The activity, negative = inhibition in experiment [6] is 4.05% [at 11.6 µM]. Also, in experiment [7], the redox activity (% of DA3003) was -2.06% [at 11.5 µM].

For the compound `CC[C@@H](O)C[C@@H]1C(C)=C[C@@H]2CCCC[C@@H]2[C@@]1(C)C(=O)O`, the Potency entry in experiment [1], in experiment [2], in experiment [3], in experiment [4], in experiment [5] and in experiment [6] was “inactive” each time. The Potency entry in experiment [7] was “inactive”.

`CC(C)=CCC/C(C)=C/CO[C@@H]1O[C@H](CO)[C@@H](O)[C@H](O)[C@H]1O`: the Potency entry in experiment [1], in experiment [2], in experiment [3], in experiment [4], in experiment [5] and in experiment [6] was “inactive” in each case. In addition, in experiment [7], the Potency result is “inactive”.

Consider `CC12CCC(C(OC3OC(COC4OCC(O)(CO)C4O)C(O)C(O)C3O)C1)C(C)(C)O2` (stereo not given), for which the Potency entry in experiment [1], in experiment [2], in experiment [3], in experiment [4], in experiment [5] and in experiment [6] was “inactive” in each case. Further, in experiment [7], the Potency entry is “inactive”.

Take `C/C=C(\C)C(=O)O[C@@H]1CC2[C@@H](CC=C3C[C@@H](O[C@H]4C[C@H](OC)[C@H](O[C@H]5C[C@H](OC)[C@H](O[C@@H]6O[C@H](C)[C@@H](O[C@H]7C[C@H](OC)[C@H](O[C@@H]8O[C@H](CO)[C@@H](O)[C@H](O)[C@H]8O)[C@@H](C)O7)[C@H](OC)[C@H]6O)[C@@H](C)O5)[C@@H](C)O4)CC[C@@]32C)[C@@]2(O)CC[C@H](C(C)=O)[C@@]12C` (stereo not given in full): the activity change, negative = cell killing in experiment [1] is -12.6% [at 9.23 µM]. The figures for the outcome in experiment [2] and in experiment [4] were “inactive [at 9.52 µM]” and “inactive [at 11.6 µM]”, respectively. Also, in experiment [3], the activity change, negative = inhibition is -6.94% [at 9.73 µM]. Also, the activity change, negative = thiol reactive in experiment [5] is 14.5% [at 11.5 µM]. Besides, the activity, negative = inhibition in experiment [6] was 2.98% [at 11.6 µM]. In experiment [7], the redox activity (% of DA3003) was -4.24% [at 11.5 µM].

In the case of `CC1OC(OC2C(CO)OC(OCC3OC(OC(=O)C45CCC(C)(C)CC4C4=CCC6C7(C)CCC(OC8OC(CO)C(O)C(OC9OC(CO)C(O)C(O)C9O)C8O)C(C)(C)C7CCC6(C)C4(C)CC5)C(O)C(O)C3O)C(O)C2O)C(O)C(O)C1OC1OC(CO)C(O)C(O)C1O` (stereo not given), in experiment [1], the activity change, negative = cell killing is -10.4% [at 9.23 µM]. For the same compound, the activity, negative = inhibition in experiment [2] is -12.6% [at 9.52 µM]; in experiment [6], 1.03% [at 11.6 µM]. Besides, the activity change, negative = inhibition was -8.53% [at 9.73 µM] in experiment [3] and -3.46% [at 11.6 µM] in experiment [4]. Besides, in experiment [5], the activity change, negative = thiol reactive is 208% [at 11.5 µM]. In addition, the redox activity (% of DA3003) in experiment [7] was 10.1% [at 11.5 µM].

Turning to `CC1(C)CC[C@]2(C(=O)O[C@@H]3O[C@H](CO)[C@@H](O)[C@H](O)[C@H]3O)CC[C@]3(C)C(=CCC4[C@@]5(C)CC[C@H](O[C@@H]6O[C@H](C(=O)O)[C@@H](O)[C@H](O[C@@H]7O[C@H](CO)[C@H](O)[C@H](O)[C@H]7O)[C@H]6O)C(C)(C)C5CC[C@]43C)C2C1` (stereo not given in full), the activity change, negative = cell killing in experiment [1] is -15.1% [at 9.23 µM]. Further, the Potency entry in experiment [2] and in experiment [3] was “inactive” throughout. For the same compound, the activity change, negative = inhibition in experiment [4] was -3.44% [at 11.6 µM]. The activity change, negative = thiol reactive in experiment [5] was 172% [at 11.5 µM]. Further, the activity, negative = inhibition in experiment [6] was 3.94% [at 11.6 µM]. The redox activity (% of DA3003) in experiment [7] is 0.97% [at 11.5 µM].
